Assay results from PubChem BioAssay (NCI).
Compounds without any hit were thinned out: in the full panel of roughly 83,000, 20% have a hit.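 The test compound was applied at a single concentration to cells in 96-well plates for 48 hours, and percent growth was recorded.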 Values without a mark were called inactive. Active and inactive are the calls of the source. How the source made its calls: active means growth percent below 10; inactive means the rest.

Legend:
Experiment in all cases: NCI-60 one-dose screen, 48 h (100 = growth as untreated, 0 = no growth, -100 = all killed)
Settings in all cases: 10 µM unless noted
[1] = tested on: HT29 colon
[2] = tested on: SNB-75 CNS
[3] = tested on: SNB-19 CNS
[4] = tested on: U251 CNS
[5] = tested on: PC-3 prostate
[6] = tested on: SK-MEL-5 melanoma
[7] = tested on: UACC-62 melanoma
[8] = tested on: LOX IMVI melanoma
[9] = tested on: SK-MEL-28 melanoma
[10] = tested on: SN12C renal
[11] = tested on: UO-31 renal
[12] = tested on: TK-10 renal
[13] = tested on: ACHN renal
[14] = tested on: CAKI-1 renal
[15] = tested on: A498 renal
[16] = tested on: CCRF-CEM leukemia
[17] = tested on: MOLT-4 leukemia
[18] = tested on: SR leukemia
[19] = tested on: SK-MEL-2 melanoma
[20] = tested on: EKVX NSCLC

Row | SMILES | growth [1] | growth [2] | growth [3] | growth [4] | growth [5] | growth [6] | growth [7] | growth [8] | growth [9] | growth [10] | growth [11] | growth [12] | growth [13] | growth [14] | growth [15] | growth [16] | growth [17] | growth [18] | growth [19] | growth [20]
1 | COc1cccc(-c2nn(-c3ccccc3)cc2-c2ccnc(N3CCN(C(=O)c4ccccc4)CC3)c2)c1 | 87.2% | 65.9% | 85.5% | 78.4% | 46.6% | 49.8% | 62.4% | 87.5% | 84.2% | 87.6% | 72.3% | 127% | 93% | 86.2% | 66.9% | 52.9% | 43.8% | 27.5% | – | –
2 | O=C(N/N=C/c1cccs1)c1[nH]c2ccc(Br)cc2c1-c1ccccc1 | -23.3% (active) | 31.4% | 32.3% | 19.1% | 26.1% | -36.7% (active) | 43% | – | 60.7% | 45.7% | 49.4% | 121% | 28.5% | 25.7% | – | 8.56% (active) | 11.5% | 6.19% (active) | 20.3% | 42.2%
3 | CCCSc1nc(Nc2ccc(/C(C)=N\NC(N)=S)cc2)c(C#N)c(-c2ccc(OC)cc2)n1 | 87.7% | 56% | 39.7% | 17.1% | 99.8% | 58.2% | 87.7% | – | 79.8% | 33.5% | 28.3% | 33.4% | 47.2% | -7.3% (active) | 101% | 89.2% | 80.4% | 74.2% | 89.7% | 74.8%
4 | COc1cc(OC)c(S(=O)(=O)NNC(=O)c2ccncc2)cc1C(=O)/C=C/c1ccc(C)cc1 | 95.1% | 73% | 66.7% | 68.1% | 45.9% | 94.2% | 76.2% | – | 104% | 95.8% | 77.5% | 145% | 98.1% | 72.4% | – | 8.66% (active) | 42.2% | 21.9% | 109% | 85.7%
5 | CCOC(=O)c1c(Nc2ccccc2)nn2c(N)c(C#N)c(-c3ccccc3)nc12 | 92.1% | 86.1% | 89.4% | 74.6% | 76.5% | 86.8% | 83.4% | – | 99.4% | 93.9% | 81.1% | 105% | 83.4% | 72% | – | 68.3% | 46.8% | 58.9% | 92.2% | 82.3%
6 | COC(=O)C1CN(S(=O)(=O)/N=C2\NC(=O)NC2=C(Cl)Cl)C1 | 111% | 113% | 100% | 105% | 99.3% | 100% | 95.7% | – | 112% | 101% | 88.7% | 139% | 106% | 101% | – | 95.5% | 104% | 94.4% | 108% | 104%
7 | Fc1ccc(-c2cc3nc(C(Cl)Cl)nc(-c4ccc(Cl)cc4)n3n2)cc1 | -35% (active) | -2% (active) | 6.37% (active) | -58.1% (active) | 22.8% | 76.9% | 53.1% | – | 11.6% | 53.3% | 27.4% | 17.3% | -63.6% (active) | -23.3% (active) | -38.8% (active) | 56.8% | 19.3% | 3.51% (active) | 89.4% | 5.99% (active)
8 | CS(=O)(=O)c1ccc(-c2nc3ccccn3c2C=Nc2ccc(Cl)cc2)cc1 | 75.7% | 77.9% | 89.1% | 91.9% | 57.8% | 68.6% | 24.5% | – | 74.3% | 81.6% | 61.4% | 110% | 49.4% | 42.9% | 79.1% | 61.8% | 64.9% | 96.8% | 107% | 100%
9 | Cn1ccnc1C(=O)/C=C/c1ccc(NC(=O)Nc2ccccc2)cc1 | 3.3% (active) | 17.1% | 21.8% | 2.77% (active) | 37.8% | 77.9% | 38.5% | – | 75.1% | 45.6% | 40.7% | 85.9% | 26.8% | 31.9% | – | 7.34% (active) | 4.35% (active) | -3.08% (active) | 102% | 16.5%
10 | NS(=O)(=O)c1cccc(Nc2nc(SCC(=O)c3ccc(Br)cc3)nc3ccccc23)c1 | 90.2% | 10.9% | 35.3% | 59.7% | 36.5% | 58.7% | 59.1% | – | 84.4% | 74.9% | 59.6% | 124% | 28% | -11.3% (active) | – | 68.6% | 44% | 37.1% | 89.9% | 64.8%
11 | COc1cccc(OC)c1-c1nnn(C)c1C(=S)N1CCN(c2ccc([N+](=O)[O-])cc2Cl)CC1 | 104% | 92.2% | 92.7% | 97.9% | 54% | 90.1% | 69.1% | – | 98.3% | 93.6% | 58.7% | 105% | – | 78.9% | – | 91.7% | 78% | 87.1% | 110% | 83.6%
12 | CS(=O)(=O)c1ccc(-c2nc3ccccn3c2/C=N/Nc2nc(-c3ccc(Cl)cc3)cs2)cc1 | 110% | 120% | 107% | 108% | 102% | 91.7% | 102% | 122% | 93.1% | 102% | 76.2% | – | 101% | 91.8% | 79.9% | 85.6% | 82% | 95.1% | – | –
13 | COc1cc(N=Cc2sc(Nc3nccs3)nc2O)cc(OC)c1OC | 109% | 73.6% | 78.2% | 84.7% | 80.9% | 87.6% | 75.5% | – | 84.2% | 94.7% | 59% | 224% | 86% | 69% | – | 72% | 78.2% | 63.9% | 74% | 82.2%
14 | O=C(N/N=C/c1ccc([N+](=O)[O-])o1)c1[nH]c2ccc(Br)cc2c1-c1ccccc1 | 9.21% (active) | 17.7% | 22% | 13.3% | 16.2% | -84% (active) | 6.4% (active) | – | 55.9% | 21.9% | 30.9% | 78.7% | 16.1% | 20.3% | – | 7.85% (active) | 5.69% (active) | 6.28% (active) | -12.4% (active) | 39.2%
15 | Cc1cc(C(NC(=O)CCCCCNc2cccc3c2C(=O)N(C2CCC(=O)NC2=O)C3=O)c2cccnc2)c(O)c2ncccc12 (stereo unspecified) | 20.5% | 8.96% (active) | 21.7% | 30.7% | 6.73% (active) | -58.7% (active) | 18.5% | – | 25.2% | 20.1% | 18.7% | 19.2% | 35.6% | 14.2% | – | -4.83% (active) | 1.29% (active) | 11.6% | -16.9% (active) | 34.3%
16 | O=C1NC(=C(Cl)Cl)/C(=N/S(=O)(=O)N2CCCCC2CC2(C(F)(F)F)N=N2)N1 (stereo unspecified) | -25.7% (active) | 101% | 40.8% | -1.13% (active) | 60.5% | 95.3% | 38.4% | – | 7.84% (active) | 95.8% | 18.2% | 63.4% | -48.9% (active) | -65.4% (active) | – | 4.21% (active) | -9.34% (active) | -33.4% (active) | -4.45% (active) | 59.2%
17 | N#Cc1nc(-c2ccccc2)oc1N1CC[C@@H](CO)C1 | 107% | 98.3% | 94% | 103% | 92.2% | 99.6% | 92.4% | – | 101% | 98.1% | 86.3% | 123% | – | 91.5% | – | 93.6% | 101% | 84.6% | 110% | 98.5%
